Bioassay records: PubChem BioAssay, several laboratories
Shown are actives, neighbours in structure and some others; about 1.8% of the full set was active somewhere.
Jurkat NFkB inh = inhibitors of induced NF-kB luciferase reporter, primary screen, TCR NF-kB activation inhibitor project, cell-based, luminescence, uHTS; Jurkat, PMA/ionomycin-induced NF-kB luciferase reporter; inhibition, % at 4 µM; hit rate 0.53% among 330,000; in the data active = inhibition above about 50%
Beta apoptosis = inhibitors of cytokine-induced beta cell apoptosis, primary screen, luminescence; INS-1E cytokine-induced death, ATP luminescence, 48 h; percent of positive-control rescue, neutral wells zero; protection from apoptosis, % (no concentration beside the values); hit rate 0.8% among 300,000;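 active = Every replicate reaches about 75%, or at least half do and their mean reaches it too, limit read from the data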;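 note: 0% = cytokine-treated negative control wells and 100% = positive control rescue; higher means more ATP so stronger rescue from cytokine killing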
697 NFkB inh = inhibitors of PMA/ionomycin-induced NF-kB reporter, 697 cells, primary screen, B-cell NF-kB inhibitor project, cell-based, luminescence, uHTS. 697 B-cell NF-kB luciferase reporter, 16 h. inhibition, % at 4 µM. hit rate 0.33% among 330,000; in the data active = inhibition above about 35%
Gli-Sufu block = Gli-Sufu pathway antagonists, primary screen, luciferase luminescence, Sufu-KO-LIGHT cells, uHTS; Sufu-KO-LIGHT fibroblasts, Gli luciferase reporter luminescence; inhibition, % at 5 µM; hit rate 0.74% among 340,000;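 active = inhibition above about 55%, limit read from the data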;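 note: 0% = DMSO-treated cells and 100% = wells with medium but no cells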
Numbers without * were called inactive; · = no result given.

SMILES | Jurkat NFkB inh | Beta apoptosis | 697 NFkB inh | Gli-Sufu block
O=S(=O)(Nc1nc2ccccc2nc1Nc1ccc(N2CCOCC2)cc1)c1cc(Cl)ccc1Cl | -1 | 84* | -14 | 29
CC(C)Cn1c(SCC(=O)N2CCc3ccccc3C2)nc2cc(Cl)ccc2c1=O | 4 | 115* | -9 | 8
O=C(Nc1ccc(Nc2ccncc2)cc1)c1ccc(Nc2ccnc3ccc([N+](=O)[O-])cc23)cc1[N+](=O)[O-] | · | 81* | · | 1
CCCCCCCC[n+]1cccc(C(=O)N(CC)CC)c1 | -2 | -8 | 11 | -1
CCOC(=O)c1c(C)n(-c2ccc(C)cc2)c2c(C(C(C)=O)C(=O)O)c(Br)c(O)c(O)c12 (configuration not stated) | -1 | 0 | 6 | 7
O=C(/C=C/c1ccco1)NCC1OCCc2ccccc21 (configuration not stated) | 1 | 107* | 4 | 6
O=C1C=C(c2ccc(F)cc2OCc2ccccc2)C[C@@H](c2ccc(Cl)cc2)C1 | 5 | 111* | 11 | 10
CN(C)S(=O)(=O)c1cccc(NC(=S)N/N=C/c2cc(Br)ccc2O)c1 | 32 | 94* | -10 | -5
N#CC1=C(N)Oc2cc(N)ccc2C1c1cccc(F)c1 (configuration not stated) | 47 | 6 | -38 | 2
CCCC[n+]1ccn(C2=C([O-])c3ccccc3C(=O)/C2=N\S(=O)(=O)c2ccc(Cl)cc2)c1 | 7 | 114* | -5 | -8
NS(=O)(=O)c1ccc(N/N=C2/CCCCC2C2CCCCC2)c([N+](=O)[O-])c1 (configuration not stated) | 7 | 76* | -25 | 9
CCCCN(CC)S(=O)(=O)c1c(C)[nH]c(=O)[nH]c1=O | -22 | · | 20 | 13
CC1CN(S(=O)(=O)c2cccc(-c3csc(-c4ccccc4)n3)c2)CC(C)O1 (configuration not stated) | 12 | 4 | 6 | -64
COc1ccc(C(CCNCc2ccc(OC(C)C)cc2)c2ccccc2OC)cc1 (configuration not stated) | -5 | 76* | -1 | 8
Cc1cccc(OCC(=O)Nc2ccc3nc(C)sc3c2)c1 | -11 | -1 | 0 | -9
Cc1ccc(Nc2cc(C)nn2-c2nc(C)cc(C)n2)cc1 | -12 | 55 | -1 | 6
NC(=O)CSc1nnc2n(-c3ccccc3)c(=O)c3c4c(sc3n12)CCCCC4 | 17 | 3 | 18 | -4
CN(C)C(=O)c1ccc(NC(=O)c2cccnc2)cc1 | -4 | 96* | -1 | 4
CN1CCN(C2=C(Cl)C(=O)N(Cc3ccccc3)C2=O)CC1 | -10 | -5 | -3 | -4
COc1ccc(C2CC(c3ccc4ccccc4c3OC(C)=O)=NN2C(C)=O)cc1 (configuration not stated) | -87 | 96* | -109 | 20
COc1ccc2c(c1)C(NC(=O)C(F)(F)F)CC2=O (configuration not stated) | 1 | -4 | -10 | 1
CN(C)CCCN(C(=O)COc1ccc(Cl)cc1)c1nc2cc3c(cc2s1)OCO3 | -8 | 114* | 5 | 15
COc1cc(OC)c(/C=N/NC(=O)c2ccncc2)cc1Br | 19 | · | 14 | -2
O=C1C(Nc2ccc(O)cc2)=C/C(=N/S(=O)(=O)c2cccs2)c2ccccc21 | · | · | · | 94*
Oc1ccccc1/C=N/Nc1nc2ccccc2o1 | -22 | 98* | -95 | 7
SMILES | Jurkat NFkB inh | Beta apoptosis | 697 NFkB inh | Gli-Sufu block
C#CCOCCOCCOCCNc1nc(N2CCN(C(=O)CCCCCCCCCCNC(=O)[C@H](CCCN=C(N)N)n3cc(C[C@@H](C)CC)nn3)CC2)nc(N2CCN(C(=O)CCCCCCCCCCNC(=O)[C@@H]([C@H](C)CC)n3cc(CCCCCN)nn3)CC2)n1 | 4 | 107* | -3 | ·
CC1CC(=O)c2c(cc3c(-c4c(O)cc(O)c5c(O)c6c(cc45)OC(C)CC6=O)c(O)cc(O)c3c2O)O1 (configuration not stated) | -3 | 98* | -1 | 23
CN(C)S(=O)(=O)c1cccc(NC(=O)Cc2ccc(Cl)cc2)c1 | 2 | · | 2 | 7
COc1ccc(CC(=O)N2CCCc3ccccc32)cc1 | -19 | -3 | -4 | -1
Oc1ccc2ccccc2c1N=Nc1ccccc1F | -8 | 0 | -33 | 11
Cn1c(N2CCOCC2)c(/C=N/OC(=O)c2ccc(F)cc2)c2ccccc21 | 27 | 65 | 28 | 14
C/C(Cl)=C\Cn1c(NCCc2ccccc2)nc2c1c(=O)n(C)c(=O)n2C | 32 | 70 | -13 | 82*
CN(C)c1ccc(/C=C/c2nc3ccccc3s2)cc1 | -34 | 19 | -188 | 22
COc1ccc(N(CC(=O)Nc2ccc(C)cc2)S(=O)(=O)c2c(C)noc2C)cc1 | 7 | 0 | -20 | 2
O=c1cc(-c2ccccc2)[nH]c2ccc(F)cc12 | · | 19 | · | 7
CCCCCCOC(=O)c1ccc(N)cc1 | -11 | 0 | 4 | -58
Cc1cccc(/C=N/NC(=O)c2c(-c3ccccc3)noc2C)c1O | 11 | 92* | -27 | 11
CCn1c(COc2ccc(Cl)cc2)nnc1SCC(=O)Nc1ccc2c(c1)OCO2 | 0 | 5 | 7 | 3
O=C1c2ccccc2C(=O)N1CCn1ccnc1 | 8 | -3 | 4 | 17
CC1=[N+](C)c2ccc3ccccc3c2C1(C)C | 35 | 99* | -17 | 70*
O=C(Nc1cc(Sc2ccccn2)cc([N+](=O)[O-])c1)c1cccc(F)c1 | 35 | 84* | -4 | 22
O=C(CSc1ncn[nH]1)N1N=C2/C(=C/c3ccccc3)CCCC2C1c1ccccc1 (configuration not stated) | 3 | -6 | 3 | 2
O=C(Nc1ccc(Cl)cc1)c1nc[nH]c1C(=O)NCCN(CCNC(=O)c1[nH]cnc1C(=O)Nc1ccc(Cl)cc1)CCNC(=O)c1[nH]cnc1C(=O)Nc1ccc(Cl)cc1 | 3 | 104* | -10 | 3
Cc1ccc(-c2c(C#N)c(N)n3c(nc4ccccc43)c2C#N)cc1 | 1 | 80* | -10 | 29
c1ccc(-c2onc3cc4c(cc23)OCCO4)cc1 | -58 | 5 | -111 | 6
COC(=O)C1CCCCN1C(=O)c1cc(COc2cccc3cccnc23)on1 (configuration not stated) | 3 | -3 | -23 | 6
CSc1ccc(/C=N/NC(=O)c2ccccc2Cl)cc1 | 2 | 3 | -29 | -25
Cn1c(-c2csc(-c3cccc(C(F)(F)F)c3)n2)n[nH]c1=S | -8 | 1 | 15 | 6
O=C(Nc1ccc(Cl)cc1)Nc1csc([N+](=O)[O-])c1 | -3 | 80* | -52 | 33
CCCCNc1c(-c2ccc(OC)c(Sc3ccc(OC)cc3)c2)nc2cnccn12 | 1 | 7 | -14 | 4
SMILES | Jurkat NFkB inh | Beta apoptosis | 697 NFkB inh | Gli-Sufu block
COc1ccc(C)cc1NC(=S)NNC(=O)c1ccccc1Cl | 4 | 13 | 8 | -4
Cc1ccc2c(c1)N(C)/C(=C/c1cccc[n+]1CCO)S2 | 33 | 98* | -17 | 40
C/C(=N\NC(=O)COc1ccccc1-c1ccccc1)c1ccc(O)cc1O | 2 | 81* | 17 | 5
CCCn1c(Nc2nc3ccccc3n2C)nc2ccccc21 | 15 | 111* | -5 | 5
O=[N+]([O-])c1ccc(NC(=S)NCCc2ccc(Cl)cc2)cc1 | 20 | 87* | -4 | -17
Cc1ccccc1-n1ncc2c1CC(C)(C)CC2NC(=O)CCn1cncn1 (configuration not stated) | 3 | · | 8 | -13
CC(C)c1ccccc1-n1c(SCC(=O)N2CCc3ccccc3C2)nc2ccccc2c1=O | 0 | 121* | 2 | 35
O=C(NC1CC1)C1=C[C@H](c2csc3ccccc23)C[C@H](OCCCCO)O1 | 6 | -1 | 16 | 26
